Only some compounds are listed: those with a hit (about 12% of all), similar ones and a draw of the others.
Cycloheximide cs: affects cycloheximide protein synthesis inhibition readout, counter-screen; cell reporter, cycloheximide protein synthesis inhibition counterscreen; max response, %; 300,000 compounds, 12% hits; in the data active means max response mostly above about 13%, no sharp cut-off; inactive means mostly below about 14%; further: read at 38.3 µM for the half of the compounds with a filed dose
NS1 function inh: influenza NS1 inhibition; Potency, µM (titrated, usually from 46.1 µM); 270,000 compounds, 0.4% hits; further: actives are rising curves; nearly all actives have a fitted effect of over 50% in size
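S. cerevisiae expressing influenza A NS1, grown in glucose, washed, then diluted 1:100 into pH 6.0 -URA galactose medium with 23 nl compound. Growth recovery read as OD600; NS1-free strain serves as control.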
SARS PLpro yeast: blocks SARS-CoV papain-like protease in a yeast assay; S. cerevisiae expressing SARS-CoV PLpro, growth rescue; Potency, µM (top dose mostly 32.9 µM), usual class: activators; 330,000 compounds, 0.19% hits; AID 485353; further: nearly all actives have a fitted effect of over 55% in size
Shiga inhibitor: blocks Shiga toxin action in Vero cells; inhibition, % at 38.7 µM; Vero cells, Shiga toxin protein synthesis inhibition reporter; 290,000 compounds, 9.2% hits; in the data active means inhibition mostly above about 28%, no sharp cut-off; inactive means mostly below about 43%
A number is an active result; i = inactive; ? = inconclusive; nt = no result shown; + = active, no number. Unless noted, the call rests on the fitted dose curve.

SMILES	Cycloheximide cs	NS1 function inh	SARS PLpro yeast	Shiga inhibitor
COc1ccccc1C(=O)NNC(=O)c1ccc(Br)cc1	10	i	i	i
O=c1c2ccccc2nc(-c2cccs2)n1-c1ccc2ccccc2c1	29	i	i	+
Cc1ccc(NCC(=O)N/N=C\c2cccc(O)c2)cc1	18	i	i	i
CC(=O)c1ccc(NC(=O)C2C3C=CC(O3)C2C(=O)O)cc1 (centres undefined)	i	i	i	i
COCCN(C(=S)Nc1cccc(OC)c1)C(C)c1cccs1 (centres undefined)	15.3	i	i	i
CC1=CC(C)(C)N2C(=O)C(=Nc3ccc(O)cc3)c3cccc1c32	i	i	i	46
Cc1ccnc(NC(=O)c2cccc3ccccc23)c1	49.2	i	i	76.7
CCN(CC)S(=O)(=O)c1cc(NC(=O)c2n[nH]c(=O)c3ccccc23)ccc1C	21.1	i	i	i
CC(C)CC(=O)Nc1nnc(SCC(=O)Nc2nccs2)s1	i	i	i	i
CCOC(=O)c1c(C#N)cnn1-c1ccc(C)cc1	i	i	i	i
O=C(Nc1ccc(Cl)cc1)Nc1cnccn1	27	i	i	i
Cc1ccc([N+](=O)[O-])cc1NC(=O)c1ccoc1C	35.2	i	i	48.3
CCOC(=O)CNC(=O)c1cccs1	i	i	i	i
CC(=O)C1=NN(c2ccccc2)C2(S1)S/C(=C\c1ccccc1)C(=O)N2c1ccccc1 (centres undefined)	i	i	i	i
O=C(CNc1cccc2ccccc12)N/N=C/C(Br)=C/c1ccccc1	i	i	i	i
Cc1ccc(-c2nnn(CCC(=O)NC3CCCC3)n2)cc1	17.0	i	i	i
O=C(Cc1cccs1)Nc1cccc([N+](=O)[O-])c1	i	i	i	i
O=C(O)c1ccc(N/N=C/C2=C(N3CCOCC3)C(=C\c3ccccc3)/CC2)cc1	38	i	i	74
CC1(C)CC(=O)c2sc(NC(=O)C3COc4ccccc4O3)nc2C1 (centres undefined)	34	i	i	32
Oc1ccc(Cn2c(-c3ccc(O)cc3)nc3ccccc32)cc1	nt	i	nt	nt
Cc1cc(Nc2ccc(N=Nc3ccc(O)c4ncccc34)cc2)nc(C)n1	nt	i	nt	nt
Cc1c(Cl)cccc1NC(=S)Nc1ccccn1	i	nt	i	i
O=C(O)CSc1ncnc2nc[nH]c12	i	i	i	i
COc1ccc(CCC(=O)OC(C)C(=O)c2ccc(C)cc2)cc1 (centres undefined)	i	i	i	i
CCc1ccc(-c2cc(C(=O)N3N=C(C(F)F)CC3(O)C(F)F)c3ccccc3n2)cc1 (centres undefined)	28	i	i	89
SMILES	Cycloheximide cs	NS1 function inh	SARS PLpro yeast	Shiga inhibitor
Clc1cc(Br)ccc1NCc1cccnc1	i	i	i	i
CCOc1ncccc1C(=O)N=c1sccn1C	i	i	i	i
CN(C)/C=C/C(=O)c1ccc(Br)cc1	26.0	i	i	60.8
CCC(=O)OCCCCCCOc1ccc(C(=O)O)cc1	i	i	i	i
Cc1cc([N+](=O)[O-])ccc1NC(=O)c1csc(C)c1C	63.4	i	?	98.6
CCOC(=O)c1c(C)oc2c1c(C=NCc1ccccn1)c(O)c1ccccc12	29.3	i	i	46.8
CCCc1ccc(OCCNC(=O)CC)cc1	16	i	i	i
COc1ccc(C2=NN(C(C)=O)C(c3cccs3)C2)cc1OC (centres undefined)	22	i	i	35
O=C(CCCn1c(=O)[nH]c2cc(Cl)ccc2c1=O)NCC1CCCO1 (centres undefined)	i	i	i	i
C/C(=N/NC(=O)c1ccc(Br)o1)c1cccc(NC(=O)c2ccc(C)o2)c1	28	i	i	136
Cc1ccc(C(=O)NCCCNC(=O)COc2ccc(C)c(C)c2)cn1	i	i	i	i
O=C(O)/C=C/c1cnn(-c2ccccc2)c1	20.6	i	i	i
Cc1ccc2c(c1)N(C(C)C(=O)NCCc1ccccc1)C(=O)CO2 (centres undefined)	i	i	i	i
O=C(COc1ccc(C(=O)c2ccccc2)cc1)Nc1cccnc1	i	i	i	i
O=C(Nc1nc(-c2ccc(Cl)cc2)cs1)c1cccnc1	i	i	i	i
O=c1[nH]nc(Cc2ccc3ccccc3n2)c2ccccc12	28	i	i	36

Source: PubChem
